Inconclusive results are not listed. Calls of active or inactive are those of the source. The call rests on the fitted dose curve; in most records, active means well fitted inhibition curve with a large enough effect; inconclusive means small, poorly fitted or top-dose-only effect; inactive means flat fitted curve, though single readings scatter. Where a SMILES comes first, the peptide text is derived from it. [ ]: non-standard residue; d: D form.
Potency means the concentration at half of the fitted maximal effect.

The assay is described as follows: Primary qHTS for inhibitors of nuclear receptor binding SET domain protein 2 (NSD2) in an isogenic RCH-ACV NSD2 p.E1099K mutant (9B) (AID 1645876). Further: nearly all actives have a fitted effect of over 70% in size. As to conditions: RCH-ACV (leukaemia line) NSD2 E1099K (9B) viability, CellTiter-Glo, 72 h; series mostly up to 44.9 µM. (In qHTS, concentration-response curves come from the screen itself.)
As to `O=C(O)c1ccc(O)c2ncccc12`, the Potency was 20900 nM (active).

For the molecule `CC(C)C[C@@H]1NC(=O)[C@@H](C(C)C)NC(=O)[C@@H]2CCCN2C(=O)[C@@H](CC(=O)O)NC(=O)[C@@H](Cc2c[nH]c3ccccc23)NC1=O` (cyclo(L[dW][dD]P[dV])), the Potency entry is “inactive”.

On to `Nc1nc(F)nc2c1ncn2C1OC(COP(=O)(O)O)C(O)C1O` (stereo not given), for which the Potency was 2950 nM (active).

Regarding `O=C(/C=C/c1cccnc1)NCCCCC1CCN(C(=O)c2ccccc2)CC1`, the Potency is 1.9 nM (active).

`CC(/C=C1\SC(=S)N(CC(=O)O)C1=O)=C\c1ccccc1`: the Potency entry was “inactive”.

Consider `Cn1cc(/C=C/C(=O)c2cccc(F)c2)cc1/C=C/C(=O)NO`, for which the Potency was 14800 nM (active).

As to `COc1ccnc2[nH]cc(C(=O)C(=O)N3CCN(C(=O)c4ccccc4)C[C@H]3C)c12`, the Potency entry was “inactive”.

As to `COc1ccc(-n2cnc3cc(C(=O)N4CCCCC4)ccc32)cc1`, the Potency result was “inactive”.

`CCC1CCCCN1C(=O)n1ncc(C(O)(c2ccccc2)c2ccccc2)n1` (stereo not given): the Potency was 10500 nM (active).

Take `CCN1C(=O)CNc2ncc(-c3ccc(-c4ncn[nH]4)nc3C)nc21`: the Potency is 833 nM (active).

On to `O=C1OC(COc2ccccc2[N+](=O)[O-])CC1Cc1ccccc1` (stereo not given), for which the Potency result is “inactive”.

In the case of `O=C(/C=C/c1ccc2ccc(C(F)(F)F)cc2n1)c1ccncc1`, the Potency is 2350 nM (active).

Consider `C[C@H]1CC2[C@@H]3CCC4=CC(=O)C=C[C@]4(C)[C@@]3(F)[C@@H](O)C[C@]2(C)[C@@]1(O)C(=O)CO` (stereo not given in full), for which the Potency result was “inactive”.

For the molecule `Cc1c(CN2CCN(C(=O)[C@H](C)O)CC2)sc2c(N3CCOCC3)nc(-c3cnc(N)nc3)nc12`, the Potency was 41.7 nM (active).

For `Cc1cc(C)c(S(=O)(=O)N(CCc2cccc(Br)c2)Cc2ccc(-c3cccc(S(C)(=O)=O)c3)cc2)c(C)c1`, the Potency result is “inactive”.

In the case of `CN(CCOc1ccc(C[C@H](Nc2ccccc2C(=O)c2ccccc2)C(=O)O)cc1)c1ccccn1`, the Potency result is “inactive”.

As to `CC(=O)N1c2ccc(-c3ccc(C(=O)O)cc3)cc2[C@H](Nc2ccc(Cl)cc2)C[C@@H]1C`, the Potency was 93.4 nM (active).

As for `COC1=C(OC)C(=O)C(C/C=C(\C)CC/C=C(\C)CC/C=C(\C)CC/C=C(/C)CC/C=C(\C)CC/C=C(\C)CC/C=C(\C)CC/C=C(\C)CC/C=C(\C)CCC=C(C)C)=C(C)C1=O`, the Potency entry is “inactive”.

Consider `Cc1ccc(-n2c(C)cc(-c3nnc4n3CCCCC4)c2C)cc1`, for which the Potency is 18600 nM (active).

As to `CS(=O)(=O)c1ccc(-c2cnc(NCc3ccco3)n3cnnc23)cc1`, the Potency result was “inactive”.

`COc1nc(N)nc2c1ncn2C1OC(CO)C(O)C1O` (stereo not given): the Potency was 5250 nM (active).

For `C/C(=N\NC(=O)c1cccc(S(=O)(=O)N2CCOCC2)c1)c1cc(Cl)ccc1O`, the Potency was 2090 nM (active).

Take `CNc1nc(-c2ccc3c(N)n[nH]c3c2)cc(N2C[C@@H](C(=O)NC3CCCCC3)CC[C@H]2C)n1`: the Potency was 525 nM (active).

On to `Cn1cc(/C=C2\C(=O)Nc3cccnc32)c2ccccc21`, for which the Potency is 5250 nM (active).

Regarding `C[C@@H]1CC(=O)Nc2cccc(-c3cnn(C(C)(C)C)c3)c2N1`, the Potency is 6610 nM (active).

On to `O=C(CCCc1ccc2cccnc2n1)NCc1cc(-c2ccc(F)c(C(F)(F)F)c2)no1`, for which the Potency result was “inactive”.

Consider `Cc1cccc(/C=N/Nc2cc(N3CCOCC3)nc(OCCc3ccccn3)n2)c1`, for which the Potency is 468 nM (active).

For the molecule `C[C@H]1[C@H](C)CC[C@]2(C(=O)O)CC[C@]3(C)C(=CC[C@@H]4[C@@]5(C)CC[C@H](O)C(C)(C)[C@@H]5CC[C@]43C)[C@H]12`, the Potency result is “inactive”.

For the molecule `COc1ccc([C@@H](O)[C@@H](C)Oc2ccc([C@H]3O[C@H](c4ccc(O[C@H](C)[C@H](O)c5ccc(OC)c(OC)c5)c(OC)c4)[C@H](C)[C@H]3C)cc2OC)cc1OC`, the Potency is 5250 nM (active).

As for `CN(C)C[C@@H]1CCn2cc(c3ccccc32)C2=C(C(=O)NC2=O)c2cn(c3ccccc23)CCO1`, the Potency was 7420 nM (active).

For `COc1cc2nccc(Oc3ccc(NC(=O)c4cn(C(C)C)c(=O)n(-c5ccc(F)cc5)c4=O)cc3F)c2cc1OC`, the Potency result was “inactive”.

For the molecule `C[C@H](NC(=O)CCC(F)(F)F)C(=O)N[C@@H]1C(=O)N(CCO)c2ncccc2-c2ccccc21`, the Potency entry is “inactive”.

Take `CC(=NNC(=O)c1cccc(S(=O)(=O)N2CCOCC2)c1)c1cc(Cl)ccc1O`: the Potency is 2090 nM (active).

In the case of `C[C@H](CCC(=O)O)[C@H]1CC[C@H]2[C@@H]3[C@@H](O)C[C@@H]4C[C@H](O)CC[C@]4(C)[C@H]3CC[C@]12C`, the Potency entry was “inactive”.

As to `Clc1cccc(-c2ccc(-c3nnc(CCCc4ccc5cccnc5n4)o3)cc2)c1`, the Potency entry was “inactive”.

The values are drawn from PubChem BioAssay (NCATS).
